Rows were chosen to be rich in hits. Some 2.7% of all compounds tested hit in one or more screens of this group.
12-LOX inh = inhibitors of human 12S-lipoxygenase ALOX12; P18054; purified 12hLO, xylenol orange hydroperoxide absorbance; Potency, µM (top dose mostly 108 µM), actives largely listed as inhibitors; 1.1% of 580,000 active
Target sequence (P18054 whole entry, looked up): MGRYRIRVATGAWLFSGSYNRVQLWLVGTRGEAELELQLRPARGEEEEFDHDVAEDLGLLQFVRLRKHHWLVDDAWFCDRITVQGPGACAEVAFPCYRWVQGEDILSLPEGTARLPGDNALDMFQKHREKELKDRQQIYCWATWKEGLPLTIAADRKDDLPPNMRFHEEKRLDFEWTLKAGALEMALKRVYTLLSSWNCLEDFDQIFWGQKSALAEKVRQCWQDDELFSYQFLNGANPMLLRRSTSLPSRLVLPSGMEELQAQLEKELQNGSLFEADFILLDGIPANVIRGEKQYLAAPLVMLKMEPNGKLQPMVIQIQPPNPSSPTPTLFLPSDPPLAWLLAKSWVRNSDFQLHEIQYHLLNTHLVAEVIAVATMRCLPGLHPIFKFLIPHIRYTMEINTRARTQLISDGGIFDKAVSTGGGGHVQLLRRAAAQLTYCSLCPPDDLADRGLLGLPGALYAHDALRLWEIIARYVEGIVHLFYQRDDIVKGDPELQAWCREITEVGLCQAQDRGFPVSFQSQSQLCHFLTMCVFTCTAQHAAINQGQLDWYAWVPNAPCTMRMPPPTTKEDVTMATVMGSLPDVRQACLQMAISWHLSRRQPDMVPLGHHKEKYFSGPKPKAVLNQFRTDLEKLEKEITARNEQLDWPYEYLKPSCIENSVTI
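Purified human 12hLO at 150 nM in 25 mM Hepes, 0.01% Triton X-100, pH 7.0, preincubated 15 min at room temperature with compound. Reaction started with 40 uM arachidonic acid, 30 min at room temperature. Hydroperoxide measured by Fe-xylenol orange, 573/405 nm absorbance ratio.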
ATXN2 expr inh = ATXN2 expression inhibition; 0.72% of 360,000 active; HEK-293 ATXN2-luciferase reporter, luminescence, 24 h; AID 1745845; Potency, µM (titrated, usually from 57 µM), usual class: inhibitors; also: nearly all actives have a fitted effect of over 55% in size
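ATXN2-luciferase reporter cells (luciferase flanked by upstream and downstream ATXN2 gene portions) were treated 24 h at 37 °C with compounds at up to 57 uM. SteadyGlo luminescence gave expression; GF-AFC fluorescence gave viability.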
HepG2 tox-1 = HepG2 cytotoxicity, counter-screen for TGF-b inhibitors; 0.76% of 410,000 active; Potency, µM (highest dose often 46.1 µM), usual class: cytotoxic; AID 588856; HepG2 CAGA-GFP viability, ATP luminescence, 18 h
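HepG2 CAGA-GFP cells (1000/well, DMEM with 1% FBS) received compound, then TGF-beta at 500 pg/mL final, and were incubated 18 hours at 37 degrees C. Viability was read by CellTiter-Glo luminescence. Media-only wells were set as complete cell-killing and DMSO as no toxicity.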
TGFb inhibitor = blocks TGF-b signaling; 1.2% of 410,000 active; HepG2 CAGA-GFP TGF-b/SMAD3 reporter, GFP fluorescence, 18 h; TGF-beta stimulated, 500 pg/mL final; Potency, µM (top dose mostly 46.1 µM), most hits filed as inhibitors; also: nearly all actives have a fitted effect of over 65% in size
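HEPG2 CAGA-GFP reporter cells (1000/well, DMEM with 1% FBS) received compounds, then recombinant TGF-beta at 500 pg/mL final for 18 hours at 37 degrees C. Per-cell GFP summed per well was normalised to unstimulated and stimulated DMSO controls before curve fitting.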
ATXN viability = viability counter-screen for ATXN expression inhibitors; S2 cells (HEK-293 line with an ATXN2-luciferase reporter) viability, CellTiter-Fluor protease fluorescence, 24 h; Potency, µM (titrated, usually from 56.7 µM), most hits filed as cytotoxic; 0.49% of 400,000 active; AID 651635; also: nearly all actives have a fitted effect of over 40% in size
TGFb CAGA inh = TGF-b pathway inhibition, cherry-pick retest; AID 720534; Potency, µM (series often up to 46.1 µM), usual class: inhibitors; 63% of 1,600 active; HepG2 CAGA-GFP TGF-b reporter, GFP fluorescence, 18 h; cells stimulated with TGF-beta, 500 pg/mL; shares compounds with TGFb inhibitor; also: nearly all actives have a fitted effect of over 65% in size
HepG2 tox-2 = HepG2 cytotoxicity, TGF-b inhibitor counterscreen. AID 720535. Potency, µM (series often up to 46.1 µM), hits mostly inhibitors. shares compounds with TGFb inhibitor. HepG2 CAGA-GFP viability, ATP luminescence, 18 h; cells stimulated with TGF-beta, 500 pg/mL. 27% of 1,600 active; also: nearly all actives have a fitted effect of over 70% in size
CCL64 TGFb inh = TGF-b inhibition, CCL64 orthogonal assay; Potency, µM (highest dose often 46.1 µM), hits mostly inhibitors; CCL64 CAGA-GFP reporter, TGF-b stimulated, GFP fluorescence, 18 h; AID 720536; 41% of 1,600 active; shares compounds with TGFb inhibitor; also: nearly all actives have a fitted effect of over 65% in size
TGFb COP inh = blocks TGF-b signaling in HepG2 COP reporter. shares compounds with TGFb inhibitor. HepG2 COP-GFP TGF-b reporter, GFP fluorescence, 18 h; cells stimulated by added recombinant TGF-beta. Potency, µM (series often up to 46.1 µM), usual class: inhibitors. 3% of 1,600 active. AID 720537; also: nearly all actives have a fitted effect of over 70% in size
Hits are given with their value; 0 = inactive; ? = inconclusive; - = no result shown. Calls follow the shape of the dose curve; as a rule, active = well fitted curve in the direction sought with a large enough effect; inconclusive = small, poorly fitted or top-dose-only effect, or another doubt; inactive = no such curve, though single readings can be large; an effect the other way counts as inactive or inconclusive.

SMILES	12-LOX inh	ATXN2 expr inh	HepG2 tox-1	TGFb inhibitor	ATXN viability	TGFb CAGA inh	HepG2 tox-2	CCL64 TGFb inh	TGFb COP inh
c1ccc(C2=Nn3c(nnc3-c3cc(-c4ccccc4)n[nH]3)SC2)cc1	0	0	0	?	?	-	-	-	-
CCOC(=O)C1=C[C@@H](C(C)(C)C)N(S(=O)(=O)c2ccc([N+](=O)[O-])cc2)[C@H]1c1ccccc1	0	0	0	?	0	?	0	?	0
N#C/C(=C/c1ccc(Cl)cc1)C(=O)OCC(=O)N1CCCCC1	0	-	-	-	-	-	-	-	-
Cn1cnnc1SCC(=O)c1cc2ccccc2oc1=O	6.3µM	0	0	0	0	-	-	-	-
COc1ccc(C2C=C3CNS(=O)(=O)C3CC2OC(=O)c2ccc(C(F)(F)F)cc2)cc1 (centres undefined)	-	-	0	14µM	-	-	-	-	-
CN(C)c1ccc(NC2=C(Cl)C(=O)c3ccccc3C2=O)cc1	?	?	5.62µM	5.62µM	-	5.17µM	11.6µM	13µM	?
C1=C(CCNc2ncnc3c2[nH]c2ccccc23)CCCC1	?	?	0	3.5µM	14µM	?	21µM	6.5µM	0
O=C(/C=C/c1ccc(Cl)cc1)Nc1ccc(N2CCOCC2)cc1	0	0	0	0	0	-	-	-	-
COc1cc(/C=N/n2cc(-c3ccccc3)[nH]c2=S)cc(OC)c1O	12.6µM	-	0	15.8µM	0	14.6µM	0	0	0
O=C(CN(CC(=O)Nc1ccc(Br)cc1)CC(=O)Nc1ccc(Br)cc1)Nc1ccc(Br)cc1	11µM	-	-	-	-	-	-	-	-
CC(=O)c1cccc(-c2cnc3c(NC=O)cc(-c4ccc(C(=O)N5CCOCC5)cc4)cn23)c1	0	0	0	?	0	-	-	-	-
C/C=C/CSc1nc2c(c(=O)n(C)c(=O)n2C)n1Cc1ccc(Cl)cc1	0	-	-	-	-	-	-	-	-
Nc1ncnc2c1ncn2C1O[C@H](CO)[C@@H](O)[C@@H]1O (some centres undefined)	0	0	0	0	0	-	-	-	-
CCOc1ccc(N2CC(C(=O)Nc3ncn[nH]3)CC2=O)cc1 (centres undefined)	0	-	-	-	-	-	-	-	-
COc1cc(C(=O)Nc2cccc(-c3nc4ccc(C)cc4o3)c2)cc(OC)c1OC	0	-	-	-	-	-	-	-	-
C=CC(=O)Nc1cccc(Oc2ccnc(Nc3ccc(N4CCN(C)CC4)cc3)n2)c1	?	0	0	13µM	?	15µM	23µM	12µM	0
Cc1ccccc1C(=O)N1CCN(c2ccc(NC(=O)CSc3ccc(Cl)cc3)cc2)CC1	0	?	0	4.5µM	0	4.1µM	?	?	0
O=[N+]([O-])c1c(Nc2ccccn2)cc(Cl)c2nonc12	?	28µM	0	3.2µM	?	4.6µM	4.6µM	4.6µM	5.2µM
O=S(=O)(c1cccs1)N1CCN(c2ccnc3cc(Cl)ccc23)CC1	0	?	0	?	0	-	-	-	-
CCC(=O)NC(c1ccco1)c1cc(Cl)c2cccnc2c1O (centres undefined)	0	?	0	?	0	0	0	9.2µM	0
CSc1nnc(C)c(/C=C/Nc2ccc(F)cc2F)n1	35µM	0	0	0	?	-	-	-	-
CC(=O)Nc1ccc(S(=O)(=O)NC2(C(F)(F)F)C(=O)Nc3c2c(=O)[nH]c(=O)n3C)cc1 (centres undefined)	0	0	0	0	0	-	-	-	-
COCCCNc1oc(-c2ccc(S(=O)(=O)N3CCCC3)cc2)nc1C#N	0	-	-	-	-	-	-	-	-
Cc1cccc(NCc2ccc(O)c3ncccc23)c1C	5.6µM	0	0	11µM	0	10µM	0	?	0
O=C(Nc1ccc(F)cc1F)c1ncoc1-c1cccc(Cl)c1	0	-	-	-	-	-	-	-	-
SMILES	12-LOX inh	ATXN2 expr inh	HepG2 tox-1	TGFb inhibitor	ATXN viability	TGFb CAGA inh	HepG2 tox-2	CCL64 TGFb inh	TGFb COP inh
O=C1c2ccccc2C(=O)c2c1oc(C(F)(F)F)c2C(=O)c1ccccc1	?	?	1.1µM	1.1µM	?	4.6µM	4.1µM	4.6µM	3.7µM
CCN(c1ccccc1)S(=O)(=O)c1ccc2[nH]cc(C(=O)NCCOC)c(=O)c2c1	0	0	0	0	0	-	-	-	-
COc1cc(C2=NOC(C(=O)Nc3ccc(OC(F)(F)F)cc3)C2)cc(OC)c1OC (centres undefined)	0	-	-	-	-	-	-	-	-
COc1cccc(CN2Cc3nc(N4CCN(C)CC4)ccc3OCC2=O)c1	0	-	-	-	-	-	-	-	-
CN1C(=O)COc2ccc(NC(=O)C(=O)NC3CCCCC3)cc21	0	-	-	-	-	-	-	-	-
Cc1cccc(C(=O)N/N=C/c2coc3ccccc3c2=O)c1	0	0	0	0	0	-	-	-	-
NC(Cc1ccc(C(F)(F)F)cc1)c1csc(Nc2cnccn2)n1 (centres undefined)	0	?	0	7.1µM	?	?	?	?	0
O=C(Nc1ccc(N2CCOCC2)cc1)c1ccc([N+](=O)[O-])o1	0	0	0	5.6µM	?	12µM	23µM	?	0
COc1cccc(CN2CCC2(C)C(=O)Nc2cccc3cccnc23)c1F (centres undefined)	0	?	0	10µM	?	?	0	?	0
Cc1cccc(/C=C2/Sc3ccc(C(=O)NCCN4CCCC4)cc3NC2=O)c1	?	-	0	?	?	-	-	-	-
